The panel holds about 83,000 compounds, 20% with a hit somewhere; the sample as a whole holds those more often.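 Values shown are percent growth following 48 h exposure of cells in 96-well plates to a single concentration of compound; below 10 was considered active.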 Activity calls are given as the source filed them.
Experiments:
Assay in all cases: NCI-60 one-dose screen, 48 h (100 = growth as untreated, 0 = no growth, -100 = all killed)
SK-MEL-2 melanoma = conditions: 10 µM unless noted
EKVX NSCLC = conditions: 10 µM unless noted
SN12C renal = conditions: 10 µM unless noted
UO-31 renal = conditions: 10 µM unless noted
TK-10 renal = conditions: 10 µM unless noted
ACHN renal = conditions: 10 µM unless noted
A498 renal = conditions: 10 µM unless noted
CCRF-CEM leukemia = conditions: 10 µM unless noted
MOLT-4 leukemia = conditions: 10 µM unless noted
CAKI-1 renal = conditions: 10 µM

Measured: growth

CN1CCN(C(=O)/C=C/c2ccc([N+](=O)[O-])o2)CC1
inactive: SK-MEL-2 melanoma 59.5% | EKVX NSCLC 132% | SN12C renal 91% | UO-31 renal 79.3% | TK-10 renal 159% | ACHN renal 63.7% | A498 renal 76% | CCRF-CEM leukemia 56.4% | MOLT-4 leukemia 59.9%

CCN(CC)c1ccc(C2CC(c3cc(OC)c(OC)c(OC)c3)=NN2)cc1 (stereo unspecified)
active: A498 renal -2.94% | MOLT-4 leukemia 7.4%
inactive: SK-MEL-2 melanoma 27.6% | EKVX NSCLC 27.6% | SN12C renal 47.2% | UO-31 renal 36.5% | TK-10 renal 77.8% | ACHN renal 75.3%

CC(=O)N[C@@H](CNC(=O)c1cc(NC(=O)c2cc(NC(=O)c3cc(NC(=O)c4nccn4C)cn3C)cn2C)cn1C)CC(=O)Nc1cn(C)c(C(=O)Nc2cc(C(=O)Nc3cc(C(=O)Nc4cc(C(=O)NCCCN(C)CCCNC(=O)c5cccc(C(=O)O)c5)n(C)c4)n(C)c3)n(C)c2)n1
inactive: SK-MEL-2 melanoma 89.4% | EKVX NSCLC 102% | SN12C renal 100% | UO-31 renal 77.1% | TK-10 renal 93.1% | ACHN renal 75.1% | A498 renal 92.9% | CCRF-CEM leukemia 103% | MOLT-4 leukemia 120%

C/C(=N/NC(=O)Cn1c2ccccc2c2ccncc21)c1cccs1
inactive: SK-MEL-2 melanoma 96.6% | EKVX NSCLC 103% | SN12C renal 104% | UO-31 renal 94.5% | TK-10 renal 127% | ACHN renal 103% | CCRF-CEM leukemia 91.1% | MOLT-4 leukemia 83.1%

COc1ccc(-c2cc3ccc(N(C)C)cc3nc2N)c(F)c1
inactive: SK-MEL-2 melanoma 47.9% | EKVX NSCLC 32.2% | SN12C renal 54% | UO-31 renal 39.3% | TK-10 renal 49.1% | ACHN renal 56.8% | CCRF-CEM leukemia 39.7% | MOLT-4 leukemia 26.3%

CCc1cccc(-c2ccccc2)c1
active: CCRF-CEM leukemia 8.01%
inactive: SK-MEL-2 melanoma 116% | EKVX NSCLC 102% | SN12C renal 99.5% | UO-31 renal 87.8% | TK-10 renal 106% | ACHN renal 108% | MOLT-4 leukemia 88%

CCNc1ncnc2n[nH]nc12
inactive: SK-MEL-2 melanoma 104% | EKVX NSCLC 94.7% | SN12C renal 102% | UO-31 renal 98.4% | TK-10 renal 91.9% | A498 renal 102% | CCRF-CEM leukemia 87.5% | MOLT-4 leukemia 100%

CC(=O)Cc1cccnc1
inactive: SK-MEL-2 melanoma 116% | EKVX NSCLC 105% | SN12C renal 98.9% | UO-31 renal 89.8% | TK-10 renal 95.5% | A498 renal 85.4% | CCRF-CEM leukemia 88.5% | MOLT-4 leukemia 93.7%

CN1CCN(CC(O)COc2c(Br)c(Br)c(Br)c3c2OC(C)(C)C3)CC1 (stereo unspecified)
active: UO-31 renal -14.8%
inactive: SK-MEL-2 melanoma 38.5% | EKVX NSCLC 87.7% | SN12C renal 92.5% | TK-10 renal 74.1% | ACHN renal 77.9% | CCRF-CEM leukemia 15.6% | MOLT-4 leukemia 18.3%

COc1ccc(/C=C/C(=O)c2ccc(-n3cc(CN4CCN(c5cc6c(cc5F)c(=O)c(C(=O)O)cn6C5CC5)CC4)nn3)cc2)cc1OC
inactive: SK-MEL-2 melanoma 97.4% | EKVX NSCLC 80% | SN12C renal 14.9% | UO-31 renal 43.5% | TK-10 renal 80% | CAKI-1 renal 60% | A498 renal 54.4% | MOLT-4 leukemia 10.5%
active: CCRF-CEM leukemia 3.05%

Cc1ncc(CO)c(C(=O)O)c1O
inactive: SK-MEL-2 melanoma 89.7% | EKVX NSCLC 101% | SN12C renal 97.6% | UO-31 renal 84.8% | TK-10 renal 81.2% | A498 renal 99.5% | CCRF-CEM leukemia 121% | MOLT-4 leukemia 82.5%

Cc1c(NC(=O)c2sc3nc4c(cc3c2N)CN(Cc2ccccc2)CC4)cccc1C(F)(F)F
inactive: SK-MEL-2 melanoma 49.5% | EKVX NSCLC 62.1% | SN12C renal 55.2% | UO-31 renal 65.6% | TK-10 renal 96% | A498 renal 52% | CCRF-CEM leukemia 15.6%

COc1ccc2c(c1)/C(=C/c1c(-c3cc(OC)c(OC)c(OC)c3Br)nc3sccn13)C(=O)N2
inactive: SK-MEL-2 melanoma 87.3% | EKVX NSCLC 84.6% | SN12C renal 120% | UO-31 renal 83.3% | TK-10 renal 118% | ACHN renal 86.5% | CCRF-CEM leukemia 81% | MOLT-4 leukemia 73.2%

O=C(CSc1nnc(-c2ccccc2)o1)Nc1ccc(C(=O)/C=C/c2ccccc2)cc1
inactive: SK-MEL-2 melanoma 99.2% | EKVX NSCLC 79.7% | SN12C renal 81.7% | UO-31 renal 55.7% | TK-10 renal 91% | A498 renal 83.8% | CCRF-CEM leukemia 55.5%

NC(=NCCCOc1ccc(F)cc1)Nc1ccc(Cl)c(Cl)c1
inactive: SK-MEL-2 melanoma 95.9% | EKVX NSCLC 74.9% | SN12C renal 66% | UO-31 renal 51.6% | TK-10 renal 69% | A498 renal 60.9% | CCRF-CEM leukemia 60.4% | MOLT-4 leukemia 36.1%

— PubChem BioAssay (NCI)
